Molecules are shown by their SMILES. Inconclusive results are not listed. Unmarked numbers belong to inactive results. Activity calls are given as the source filed them. Calls come from the whole dose curve; as a rule, active = well fitted inhibition curve with a large enough effect; inconclusive = small, poorly fitted or top-dose-only effect; inactive = flat fitted curve, though single readings scatter.

We go through twelve compounds from PubChem BioAssay (NCATS).

A short description of test [1]: qHTS profiling for inhibitors of Plasmodium falciparum proliferation (AID 504749).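 For activity, negative = inhibition: 0% = DMSO vehicle and full inhibition = artemisinin control.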 Note: nearly all actives have a fitted effect of over 60% in size. The following applies: P. falciparum in erythrocytes, SYBR Green DNA, 72 h. An outline of the steps: (§1)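 Parasite proliferation within erythrocytes, 72 h exposure. Endpoint: SYBR Green I fluorescence after overnight lysis at room temperature. Controls: 0.29 uM artemisinin, DMSO.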
(In qHTS, concentration-response curves come from the screen itself.)

Another test has as its system 3D7. Described as above. As to conditions: P. falciparum in erythrocytes, SYBR Green DNA, 72 h; series mostly up to 28.7 µM. In a few lines:
as §1

A further test deals with 7G8. The description is as above. As to conditions: P. falciparum in erythrocytes, SYBR Green DNA, 72 h; series mostly up to 28.7 µM. In a few lines:
as §1

Another test deals with AA1029. The description is as above. The following applies: P. falciparum in erythrocytes, SYBR Green DNA, 72 h; series mostly up to 28.7 µM. In a few lines:
as §1

The test system of the next test is AS120. The test is described as above. The following applies: P. falciparum in erythrocytes, SYBR Green DNA, 72 h; series mostly up to 28.7 µM. In a few lines: as §1
The next test relates to ATS189. Described as above. The following applies: P. falciparum in erythrocytes, SYBR Green DNA, 72 h; series mostly up to 28.7 µM. An outline of the steps:
as §1

A further test relates to ATS95. Described as above. As to conditions: P. falciparum in erythrocytes, SYBR Green DNA, 72 h; series mostly up to 28.7 µM. An outline of the steps: as §1
A further test has as its system C2A. The description is as above. The following applies: P. falciparum in erythrocytes, SYBR Green DNA, 72 h; series mostly up to 28.7 µM. An outline of the steps: as §1
The test system of another test is CP185. The test is described as above. The following applies: P. falciparum in erythrocytes, SYBR Green DNA, 72 h; series mostly up to 28.7 µM. An outline of the steps: as §1
The subject of the next test is CP191. Described as above. As to conditions: P. falciparum in erythrocytes, SYBR Green DNA, 72 h; series mostly up to 28.7 µM. An outline of the steps:
as §1

In a further test the test system is CP192. Described as above. The following applies: P. falciparum in erythrocytes, SYBR Green DNA, 72 h; series mostly up to 28.7 µM. In a few lines:
as §1

The next test concerns CP194. The test is described as above. The following applies: P. falciparum in erythrocytes, SYBR Green DNA, 72 h; series mostly up to 28.7 µM. An outline of the steps: as §1
The next test concerns CP201. Described as above. The following applies: P. falciparum in erythrocytes, SYBR Green DNA, 72 h; series mostly up to 28.7 µM. In a few lines: as §1
Setting [2] is: at 12.8 µM (top of the series), parasite line A.
Setting [3] is: at 12.8 µM (top of the series), parasite line B.
Setting [4] is: at 28.7 µM (top of the series), parasite line A.
Where [5] appears, read: at 28.7 µM (top of the series), parasite line B.
Potency is the fitted concentration of half-maximal effect.

As to `NC(N)=NCCN1CCCCCCC1`, the results for the activity, negative = inhibition in test [1] (setting [2]) and in [1] (setting [3]) were 4.56% and 10.2%, respectively. The Potency entry with 3D7, with 7G8, with AA1029, in the test on AS120, with ATS189 and in the test on ATS95 was “inactive” each time. Moreover, the Potency entry in the test on C2A and with CP185 was “inactive” throughout. In addition, the call with CP191, with CP192, with CP194 and in the test on CP201 was inactive.

Turning to `CCS(=O)(=O)CCn1c([N+](=O)[O-])cnc1C`, the activity, negative = inhibition was -2.71% in test [1] (setting [2]) and -11.1% in test [1] (setting [3]). For the same compound, the Potency entry with 3D7, in the test with 7G8, with AA1029, in the test on AS120, with ATS189 and in the test with ATS95 was “inactive” in each case. Moreover, the Potency entry in the test on C2A and in the test on CP185 was “inactive” in each case. For the same compound, the compound was called inactive in the test on CP191, in the test with CP192, in the test on CP194 and in the test on CP201.

As to `CC(=O)OCC(COC(C)=O)OC(C)=O`, the activity, negative = inhibition was 4.58% in test [1] (setting [4]) and 8.38% in [1] (setting [5]). Also, the Potency entry in the test on 3D7, in the test with 7G8, in the test on AA1029, in the test with AS120, in the test on ATS189 and in the test on ATS95 was “inactive” throughout. For the same compound, the Potency result in the test with C2A and with CP185 was “inactive” each time. For the same compound, the compound was classed as inactive in the test on CP191, in the test with CP194 and with CP201.

For the compound `NS(=O)(=O)c1ccc(NC(=O)CCC(=O)O)cc1`, the activity, negative = inhibition in test [1] (setting [4]) is 0.494%; in test [1] (setting [5]), 7.64%. Moreover, the Potency result in the test on 3D7, in the test with 7G8, with AA1029, in the test with AS120, with ATS189 and in the test with ATS95 was “inactive” in each case. In addition, the Potency entry with C2A and with CP185 was “inactive” each time. Also, the outcome in the test on CP191, with CP192, with CP194 and with CP201 was inactive.

On to `O[C@@H]1CO[C@H]2[C@@H]1OC[C@@H]2O`, for which the activity, negative = inhibition is 8.49% in test [1] (setting [4]) and 1.12% in test [1] (setting [5]). For the same compound, the Potency entry with 3D7, in the test on 7G8, in the test with AA1029, in the test on AS120, with ATS189 and with ATS95 was “inactive” throughout. Moreover, the Potency result with C2A and in the test on CP185 was “inactive” throughout. The compound was called inactive in the test with CP191, in the test on CP192, with CP194 and in the test on CP201.

Consider `NC(N)=NS(=O)(=O)c1ccc(N)cc1`, for which the activity, negative = inhibition in [1] (setting [2]) is 8.93%; in test [1] (setting [3]), 8.43%. In addition, the Potency result in the test on 3D7, in the test on 7G8, in the test with AA1029, with AS120, with ATS189 and with C2A was “inactive” throughout. Moreover, the Potency entry in the test with CP185 was “inactive”. Also, the compound was called inactive in the test on CP191, in the test with CP192, with CP194 and in the test with CP201.

`O=C(CN1CCNCC1)NC1CCCCC1`: the results for the activity, negative = inhibition in test [1] (setting [4]) and in test [1] (setting [5]) were 3.68% and 4.23%, respectively. Besides, the Potency entry in the test on 3D7, with 7G8, in the test with AA1029, in the test on AS120, with ATS189 and in the test with ATS95 was “inactive” throughout. Also, the Potency result in the test with C2A and in the test on CP185 was “inactive” each time. The compound was classed as inactive in the test with CP191, with CP192, in the test on CP194 and in the test on CP201.

In the case of `CCCCCCCCCCOc1cc2c(=O)c(C(=O)OCC)c[nH]c2cc1OCC`, the Potency is 0.9 nM (active) in test [1] (parasite line A); 2.2 nM (active) in test [1] (parasite line B); 2.2 nM (active) in the test with 3D7; 2.8 nM (active) with 7G8; 2.5 nM (active) in the test on AA1029; 2 nM (active) with AS120. In addition, the Potency is 1.3 nM (active) with ATS189, 2.8 nM (active) in the test on ATS95, 10 nM (active) in the test on C2A and 2.2 nM (active) in the test on CP185. For the same compound, in the test with CP192, the outcome was inactive.

Turning to `CCN(CC)S(=O)(=O)c1ccc(C(=O)O)cc1`, the activity, negative = inhibition in test [1] (setting [4]) was 7.39%; in [1] (setting [5]), 20.6%. Also, the Potency entry in the test on 3D7, in the test on 7G8, in the test on AA1029, in the test on AS120, with ATS189 and in the test with ATS95 was “inactive” throughout. Moreover, the Potency entry with C2A and in the test on CP185 was “inactive” in each case. Moreover, the result in the test on CP191, in the test with CP194 and in the test on CP201 was inactive.

Regarding `CC1CC(OC(=O)c2ccccc2O)CC(C)(C)C1` (stereo unspecified), the activity, negative = inhibition in [1] (setting [4]) is -5.75%; in test [1] (setting [5]), 14.6%. Moreover, the Potency result in the test on 3D7, with 7G8, with AA1029, in the test on AS120, in the test with ATS189 and in the test on ATS95 was “inactive” in each case. Besides, the Potency entry in the test with C2A and with CP185 was “inactive” each time. Besides, the compound was called inactive in the test with CP191, in the test with CP192, in the test on CP194 and in the test with CP201.

With `O=C(CCBr)N1CCN(C(=O)CCBr)CC1`, the activity, negative = inhibition in test [1] (setting [4]) was 10%; in test [1] (setting [5]), -0.0848%. In addition, the Potency entry in the test with 3D7, in the test on 7G8, in the test with AA1029, in the test with AS120, in the test with ATS189 and in the test on ATS95 was “inactive” throughout. Moreover, the Potency entry in the test on C2A and in the test with CP185 was “inactive” each time. For the same compound, the call with CP191, in the test with CP192, with CP194 and in the test with CP201 was inactive.

Regarding `CC[N+](C)(CC)CCOC(=O)C1c2ccccc2Oc2ccccc21`, the activity, negative = inhibition in [1] (setting [4]) is -12.5%; in [1] (setting [5]) it was -20.9%. For the same compound, the Potency result in the test with 3D7, in the test with 7G8, in the test on AA1029, in the test with AS120, in the test on ATS189 and with ATS95 was “inactive” each time. The Potency result in the test with C2A and with CP185 was “inactive” throughout. For the same compound, the call with CP192, in the test with CP194 and in the test with CP201 was inactive.
